Drawing on PubChem BioAssay (NCI), this text covers growth for 18 compounds.

The structures appear in SMILES notation. Compounds without any hit were thinned out: in the full panel of roughly 83,000, 20% have a hit.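 96-well plates, one dose, 48 hours. Percent growth reported; active if below 10.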 Unmarked numbers belong to inactive results. Activity calls are given as the source filed them.

Among the test systems are SK-MEL-2 melanoma; SN12C renal; UO-31 renal; TK-10 renal; ACHN renal; CAKI-1 renal; A498 renal; CCRF-CEM leukemia; EKVX NSCLC; MOLT-4 leukemia.
Test in all cases: NCI-60 one-dose screen, 48 h (100 = growth as untreated, 0 = no growth, -100 = all killed)
What all share (conditions): 10 µM

Turning to `COc1ccc(-c2cc(/C=C3\C(=O)Nc4cc(Cl)ccc43)[nH]n2)cc1`, the growth in the assay with SK-MEL-2 melanoma was -0.387% (active); in the assay with SN12C renal, 41.7%; with UO-31 renal, 27.2%; in the assay with TK-10 renal, 58.1%; in the assay on ACHN renal, 44.9%; in the assay on CAKI-1 renal it was 29.6%. For the same compound, the growth was 58.3% with A498 renal and 18.6% with CCRF-CEM leukemia.

For `O=C(OCc1ncc(-c2ccc(C(F)(F)F)cc2)c(NC2CCCCCC2)n1)c1c(F)c(F)c(F)c(F)c1F`, the growth is 54.6% in the assay with SK-MEL-2 melanoma; 54.1% in the assay on SN12C renal; 28.3% with UO-31 renal; 63.2% with TK-10 renal; 27.8% in the assay with ACHN renal; 89.6% with CAKI-1 renal. Besides, the growth in the assay with A498 renal is 102%; with CCRF-CEM leukemia, 15.7%.

As for `O=C(OCC1OC(n2cc(C(F)(F)F)c(=O)[nH]c2=O)CC1OC(=O)c1ccc([N+](=O)[O-])cc1)c1ccc([N+](=O)[O-])cc1` (stereo not drawn), the growth in the assay with SK-MEL-2 melanoma was 78%; with EKVX NSCLC it was 107%; in the assay with UO-31 renal, 50.3%; with TK-10 renal, 86.7%; in the assay with ACHN renal, 16%; in the assay with CAKI-1 renal, 38.6%. Also, in the assay on MOLT-4 leukemia, the growth was 77.4%.

With `CC(C)(C)CC(C)(C)c1ccc(O)c(Cc2ccc(Cl)cc2Cl)c1`, the growth is -76.9% (active) with SK-MEL-2 melanoma; -77.1% (active) with EKVX NSCLC; -98.7% (active) in the assay with UO-31 renal; -92.7% (active) with TK-10 renal; -83.3% (active) in the assay on CAKI-1 renal; -94% (active) in the assay on A498 renal. Besides, the results for the growth with CCRF-CEM leukemia and with MOLT-4 leukemia were -37.4% (active) and -62.7% (active), respectively.

For `CCOC(=O)CSC(=S)SCC(=O)OCC`, the growth in the assay on SK-MEL-2 melanoma was 96.7%; with SN12C renal it was 106%; in the assay on UO-31 renal, 102%; in the assay on TK-10 renal, 132%; with ACHN renal, 109%; in the assay on CAKI-1 renal it was 103%. In addition, the figures for the growth in the assay on A498 renal, with CCRF-CEM leukemia and in the assay with MOLT-4 leukemia were 121%, 85.1% and 96.6%, respectively.

Consider `Fc1cc(-c2ncc(-c3cc(F)c(F)c(F)c3)c(NC3CCCCCC3)n2)cc(F)c1F`, for which the growth in the assay with SK-MEL-2 melanoma was 111%; with SN12C renal, 87.9%; in the assay with UO-31 renal, 88.8%; with TK-10 renal, 152%; in the assay with ACHN renal, 106%; in the assay with CAKI-1 renal it was 87.6%. Further, the growth in the assay on A498 renal was 96.8%; in the assay on CCRF-CEM leukemia, 96.2%; in the assay on MOLT-4 leukemia it was 102%.

With `CCCCCc1cc[n+](CC(=O)c2ccc(Cl)cc2)cc1`, the growth in the assay on SK-MEL-2 melanoma is 109%; in the assay on EKVX NSCLC, 93.1%; in the assay on UO-31 renal, 91.2%; in the assay on ACHN renal, 99%; with CAKI-1 renal it was 92.5%; in the assay with A498 renal it was 63.1%. The growth with CCRF-CEM leukemia was 102%; in the assay on MOLT-4 leukemia, 92.7%.

As to `COc1cc(CSc2nc3ccc(Cl)cc3c(=O)n2-c2ccccc2)cc(OC)c1OC`, the growth is 77.5% in the assay on SK-MEL-2 melanoma; 76% with SN12C renal; 47.8% in the assay on UO-31 renal; 97.7% in the assay with TK-10 renal; 78.9% with ACHN renal; 73.9% in the assay on CAKI-1 renal. In addition, the growth with A498 renal is 81.7%; in the assay with CCRF-CEM leukemia it was 95.1%.

Turning to `NC1CCC(Nc2nc(NCc3ccc(-c4ccco4)nc3)c3ncn(C4CCCC4)c3n2)CC1` (stereo not drawn), the growth is -73.6% (active) in the assay with SK-MEL-2 melanoma; -2.93% (active) in the assay with EKVX NSCLC; 10.8% with UO-31 renal; 2.36% (active) in the assay with ACHN renal; 17.3% in the assay with CAKI-1 renal; -70.8% (active) in the assay with A498 renal. The values for the growth in the assay on CCRF-CEM leukemia and in the assay with MOLT-4 leukemia were -0.411% (active) and -12.3% (active), respectively.

`COc1ccc(-c2[nH]ncc2/C=C/c2cc(C(F)(F)F)[nH]c(=O)n2)cc1`: the growth in the assay on SK-MEL-2 melanoma is 82.9%; in the assay on SN12C renal it was 96.2%; in the assay on UO-31 renal, 87.1%; in the assay on TK-10 renal, 94.8%; in the assay on ACHN renal, 92.6%; in the assay with CAKI-1 renal, 102%. Moreover, the figures for the growth with A498 renal and with CCRF-CEM leukemia were 89.3% and 73%, respectively.

On to `COc1ccc2oc(=O)cc(C(c3ccc[nH]3)c3ccc[nH]3)c2c1`, for which the growth in the assay on SK-MEL-2 melanoma is 5.1% (active); with EKVX NSCLC it was 32.7%; in the assay with UO-31 renal, 16.9%; in the assay on ACHN renal, 17.3%; in the assay with CAKI-1 renal, 15.2%; in the assay on A498 renal, -8.63% (active). Further, the growth in the assay with CCRF-CEM leukemia is 11.3%; in the assay on MOLT-4 leukemia it was 6.26% (active).

Consider `COc1ccc(-c2nc(NC(=O)CS(=O)(=O)c3ccc(F)cc3)sc2C)cc1`, for which the growth in the assay on SK-MEL-2 melanoma was 72.7%; in the assay with SN12C renal, 55.5%; with UO-31 renal, 26.8%; in the assay on TK-10 renal, 98.4%; in the assay on ACHN renal, 73.5%; in the assay on CAKI-1 renal, 51.8%. For the same compound, the values for the growth in the assay with A498 renal and with CCRF-CEM leukemia were 93.6% and 21.2%, respectively.

For `Cc1cc(C(C)(C)CC(C)(C)C)ccc1OCCOCC[N+](C)(C)Cc1ccccc1`, the growth was -34.2% (active) with SK-MEL-2 melanoma; -0.736% (active) with EKVX NSCLC; 65.4% with UO-31 renal; 89.1% with CAKI-1 renal; 4.39% (active) in the assay on A498 renal; -8.84% (active) in the assay on CCRF-CEM leukemia. Moreover, the growth with MOLT-4 leukemia is -39.6% (active).

For the compound `CN(C)c1ccc2cc(-c3cc4c(oc3=O)-c3ccccc3OC4O)c(=O)oc2c1` (stereo not drawn), the growth in the assay with SK-MEL-2 melanoma is -38.2% (active); in the assay with EKVX NSCLC, 22.6%; in the assay with TK-10 renal, -36.4% (active); with ACHN renal, 4.78% (active); with CAKI-1 renal, -4.81% (active); with CCRF-CEM leukemia it was -20.5% (active). Further, in the assay with MOLT-4 leukemia, the growth was -64.7% (active).

`COc1ccc2c(=O)cc(C(Cl)(Cl)Cl)oc2c1`: the growth in the assay on SK-MEL-2 melanoma was -75.2% (active); with SN12C renal, 2.57% (active); with UO-31 renal it was -19.3% (active); in the assay on TK-10 renal, -20.4% (active); in the assay with ACHN renal it was 10.6%; in the assay with CAKI-1 renal it was -14.5% (active). The growth is -68.5% (active) in the assay with A498 renal and -21.2% (active) with CCRF-CEM leukemia.

On to `COc1ccc(-c2nc3sc(-c4ccccc4)c(-c4ccccc4)n3c2/C=C/c2ccc(F)cc2)cc1`, for which the growth in the assay on SK-MEL-2 melanoma is 89.3%; with SN12C renal, 86.7%; in the assay on UO-31 renal, 82.7%; with TK-10 renal, 115%; in the assay on ACHN renal, 78.9%; in the assay with CAKI-1 renal, 67%. The growth in the assay with A498 renal was 108%; with CCRF-CEM leukemia, 88.1%; in the assay with MOLT-4 leukemia, 74.8%.

Turning to `Cc1ccc(C)c(S(=O)(=O)NC2c3ccccc3Oc3ccccc32)c1`, the growth with SK-MEL-2 melanoma was 101%; with EKVX NSCLC it was 100%; in the assay on UO-31 renal, 81.4%; in the assay with ACHN renal, 82.3%; in the assay with CAKI-1 renal, 88.7%; in the assay with CCRF-CEM leukemia it was 73.7%. For the same compound, the growth in the assay with MOLT-4 leukemia is 89.3%.

Turning to `Clc1ccc(-c2nc(-c3cccs3)cn3ccnc23)cc1`, the growth in the assay with SK-MEL-2 melanoma was 70.6%; in the assay on SN12C renal, 85.3%; in the assay on UO-31 renal, 45.9%; in the assay with TK-10 renal, 60.7%; in the assay with ACHN renal, 91.2%; with CAKI-1 renal, 59%. Also, the growth with A498 renal is 90.5%; in the assay on CCRF-CEM leukemia, 65.3%.
